Measured values published in PubChem BioAssay AID488896 (Broad Institute, 2010).
Hit rate of the full screen: of about 320,000 compounds, about 3,100 (0.97%) were called active.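 How the source made its calls: active means mean replicate inhibition of at least 70% and a set share of replicates each scoring 70 or more; inconclusive means meets just one of the two criteria; inactive means fails both criteria.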 The sample as a whole holds a higher share of actives than the screen did.

What follows are compounds tested against Scavenger receptor class B member 1 (Mus musculus) (UniProt Q61009) (assay: mouse SR-BI DiI-HDL uptake blockers – ldlA[mSR-BI] cells, fluorescence, single point, primary screen (AID 488896;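 further: 0% = median of neutral control wells and 100% = median of positive control wells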)). Conditions: ldlA[mSR-BI] CHO cells, 3 h, at 12.5 µM, hits give high values.
Sequence of Scavenger receptor class B member 1 (Mus musculus) (Q61009 whole entry, looked up): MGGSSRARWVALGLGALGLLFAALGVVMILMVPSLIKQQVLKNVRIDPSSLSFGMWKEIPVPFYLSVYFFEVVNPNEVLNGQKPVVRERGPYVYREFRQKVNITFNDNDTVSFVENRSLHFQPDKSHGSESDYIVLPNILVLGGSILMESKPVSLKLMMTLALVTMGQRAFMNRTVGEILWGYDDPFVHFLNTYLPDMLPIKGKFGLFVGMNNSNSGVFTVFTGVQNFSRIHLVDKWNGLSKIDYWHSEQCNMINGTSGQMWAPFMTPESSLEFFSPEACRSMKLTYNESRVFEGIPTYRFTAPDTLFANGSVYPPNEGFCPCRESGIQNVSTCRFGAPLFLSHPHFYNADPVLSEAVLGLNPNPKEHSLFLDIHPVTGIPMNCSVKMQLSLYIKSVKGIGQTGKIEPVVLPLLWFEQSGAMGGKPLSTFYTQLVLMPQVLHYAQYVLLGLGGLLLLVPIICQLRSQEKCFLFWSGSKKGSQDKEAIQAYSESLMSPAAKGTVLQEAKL

SMILES | inhibition
CCOc1ccc(-n2c(O)c(/C=N/c3ccnn3Cc3ccncc3)c3ccccc3c2=O)cc1 | -0.942% (inactive)
CCC(=O)Nc1sc(C(=O)Nc2ccccc2)c(C)c1C(=O)OC | 68.4% (inactive)
CCCCC(=O)NC(c1ccc(OC)c(OC)c1)c1ccc2cccnc2c1O (configuration not stated) | 3.38% (inactive)
COC(=O)C1=CN(C)C=C(C(=O)OC)C1c1ccc(Cl)cc1Cl | -0.162% (inactive)
Cc1c(NS(=O)(=O)c2cccc(C(=O)Nc3ccc(SC(F)F)cc3)c2)c(=O)n(-c2ccccc2)n1C | 10.9% (inactive)
COc1cccc(NC(=O)CN2CCN(CC(=O)Nc3ccccc3Cl)CC2)c1 | 19.8% (inactive)
O=[N+]([O-])c1cc2ccccc2nc1-c1ccccc1 | -10.5% (inactive)
O=C(O)c1ccccc1-c1ccccc1C(=O)Nc1nccs1 | -17.5% (inactive)
COc1ccc(C)cc1Nc1nc(C)nc2c1oc1ccccc12 | -8.2% (inactive)
COc1cccc(CC(=NO)c2cccc(OC)c2)c1 | 2.96% (inactive)
O=C(Nc1cccc(S(=O)(=O)N2CCCCC2)c1)c1ccc2c(c1)OCO2 | 8.54% (inactive)
CCCOC(=O)c1[nH]c2c(c1C)C(=O)CC(c1cccs1)C2 (configuration not stated) | 59.1% (inactive)
O=c1oc2ccccc2c(=O)c2ccccc12 | -23.4% (inactive)
Cc1ccc(Nc2nc(N3CCOCC3)nc(N3CCOCC3)n2)cc1Cl | 55% (inactive)
COc1ccc(OC)c(-c2csc(NC(=O)C3=NNC(=O)CC3)n2)c1 | 74.1% (active)
C=CCNC(=O)c1sc(SC)cc1-c1ccc(Cl)cc1 | 73.9% (active)
COc1ccccc1C(=O)Nc1ccc(NC(=O)c2ccco2)c(C)c1 | 44.6% (inactive)
COc1ccc2oc(C(=O)OCC(=O)N(CC(C)C)c3c(N)n(Cc4ccccc4)c(=O)[nH]c3=O)c(C)c2c1 | 71% (active)
COc1cccc(C(=O)Nc2cc3c(cc2Br)OCCCO3)c1 | 83.6% (active)
CCOc1ccc2c(c1)C(c1ccc(C)cc1)=NNC(c1ccc(C)cc1)=N2 | 85.5% (active)
Cc1ccc(SCc2c(C(=O)N/N=C/C3CC=CCC3)nnn2-c2nonc2N)cc1 (configuration not stated) | -16.5% (inactive)
CCC(=O)c1ccc(OC(=O)/C=C/c2cc(OC)c(OC)c(OC)c2)cc1 | 48.6% (inactive)
Cc1ccc(C(=O)O)cc1NC(=O)c1ccc(Cn2nc(C)c(Cl)c2C)o1 | 4.04% (inactive)

SMILES | inhibition
Cn1c(=O)[nH]c2c(c(C(=O)O)nn2C)c1=O | -13.4% (inactive)
CCOC(=O)CCC(NC(=O)c1ccc(CNc2nc3cc(C(F)(F)F)ccc3nc2C(=O)OCC)cc1)C(=O)OCC (configuration not stated) | 43.7% (inactive)
Cc1ccc(S(=O)(=O)n2oc(=O)c(C3CCCCC3)c2N)cc1 | -8.19% (inactive)
COc1ccccc1N1CCN(C(=O)c2cc3c(-c4ccc(Cl)cc4)nn(C)c3s2)CC1 | 58.4% (inactive)
COc1ccc(/C(C)=N\NC(=O)c2ccc(-c3ccccc3)cc2)c(F)c1 | 67.1% (inactive)
C=C(C)CNc1cc(S(=O)(=O)N2CCOCC2)ccc1Oc1ccccc1 | 10.5% (inactive)
Oc1cccc(/C=N/Nc2ccc(Cl)nn2)c1O | 10.6% (inactive)
C#CCOCCOCCOCCNc1nc(N2CCN(C(=O)Cn3cc(CCO)nn3)CC2)nc(N2CCN(C(=O)Cn3cc(CCCN=C(N)N)nn3)CC2)n1 | -17.5% (inactive)
COc1cccc(N(CC(=O)NC2CCCC2)C(=O)CCCC(=O)Nc2ccccn2)c1 | 21.1% (inactive)
Cc1cccc(Nc2nc(-c3ccccc3)cs2)n1 | 52.4% (inactive)
Cc1ccc(OCCNC(=O)c2cccc(S(=O)(=O)N3CCN(Cc4ccccc4)CC3)c2)cc1 | 20.6% (inactive)
CC(=O)N1CCN(C(=O)c2cc(-c3ccc(Cl)s3)nc3ccccc23)CC1 | 33.7% (inactive)
O=C(O)C(c1cccs1)C1(O)CCCCC1 (configuration not stated) | -15.2% (inactive)
Cc1c(NC(=O)c2cc(-c3ccc(Cl)s3)nc3ccccc23)c(=O)n(-c2ccccc2)n1C | 95.8% (active)
CCOc1ccc(NC(=O)c2ccc(NC(=O)C3CCCO3)cc2)cc1 (configuration not stated) | 24.7% (inactive)
CN(C)c1ccc(C(=S)N2CCN(C(=S)Nc3ccc(Cl)cc3)CC2)cc1 | 95% (active)
CC(C)(C)OC(=O)N1CCC(C(=O)Nc2cccc(C(=O)NCCc3ccccc3)c2)CC1 | 52.6% (inactive)
O=C(Nc1ccn(CCCNCc2ccc3[nH]ccc3c2)c(=O)n1)OCc1ccccc1 | 14.3% (inactive)
CC(C)C(=O)Nc1cccc(NC(=O)c2ccc([N+](=O)[O-])cc2Cl)c1 | -2.31% (inactive)
Cc1cccc(NC(=O)CSc2nnc(-c3ccco3)o2)c1 | -5.55% (inactive)
COc1ccc(CCNc2nc(-c3cccc(NC(C)=O)c3)cs2)cc1OC | 75.5% (active)
Cc1cccc(-c2nc(Nc3ccc(O)cc3)c3ccccc3n2)c1 | 74.9% (active)
CCC(=O)Nc1ccc(C(=O)N2CCN(C(=O)c3ccco3)CC2)cc1 | -9.2% (inactive)

SMILES | inhibition
Brc1ccc(-c2csc(N/N=C/c3ccc4c(c3)OCO4)n2)cc1 | 79.4% (active)
CCOC(=O)c1nc(Nc2ccc(C(=O)OC)cc2)c2ccccc2n1 | 33.7% (inactive)
Cc1cccc(NC(=O)c2ccc([N+](=O)[O-])o2)c1 | 0.0135% (inactive)
O=C(NNC(=O)c1ccc2ccccc2c1)c1ccc(Cl)cc1 | -17.1% (inactive)
Cc1cccc(NC(=O)c2cccc(S(=O)(=O)N3CCCC3)c2)n1 | 26.2% (inactive)
O=C(NN=Cc1ccccc1)c1ccccc1 | -4.39% (inactive)
COc1ccc(-c2ccc3c(c2)C2CC3CCN2CCC#N)cc1 (configuration not stated) | 33.2% (inactive)
COc1cc(OC)c(C(=O)Nc2ccccc2-c2ccccc2)cc1OC | 20.8% (inactive)
COCCNc1cc(-c2ccccc2)nc2cc(-c3cccc(F)c3)nn12 | 71.2% (active)
COc1cc(C(=O)N2CCN(S(=O)(=O)c3ccc(C(C)C)cc3)CC2)ccc1OCC(=O)N1CCOCC1 | -10.9% (inactive)
O=C(NCc1ccco1)c1ccc(Cn2c(=O)c3sccc3n(Cc3ccc(F)cc3)c2=O)cc1 | 28.8% (inactive)
CCCCNCCS(=O)(=O)NCc1ccccc1 | -2.76% (inactive)
O=C(c1cccc(S(=O)(=O)N2CCCCCC2)c1)N1CCN(Cc2ccccc2)CC1 | 19.3% (inactive)
COc1ccc(C(=O)N(C)Cc2ccc(OC)c(OC)c2OC)cc1S(=O)(=O)N1CCOCC1 | -8.86% (inactive)
C[n+]1cccc(C(=O)O)c1 | -14.9% (inactive)
CC1(C)N=C(N)NC(Nc2ccc(Cl)cc2)=N1 | -10.1% (inactive)
CC(C)=CCc1ccc(O)c(=O)cc1C(C)C | 12.4% (inactive)
CC(=O)OC1CCC2C3CCC4=C(CC(F)C(=O)C4)C3CCC12C (configuration not stated) | 3.99% (inactive)
O=C1C=C(NS(=O)(=O)c2ccccc2)C(=O)c2ccccc21 | -17.2% (inactive)
Cc1cc(C(=O)CSc2nc(N)cc(=O)[nH]2)c(C)n1CCc1ccc(Cl)cc1 | 83.8% (active)
Cc1nc2ccc(NC(=O)c3cccc(S(=O)(=O)N4CCOCC4)c3)cc2s1 | 72.3% (active)
C=CCn1c(=O)n(C)c2c(=O)n(C)c(=O)n(C)c21 | 1.14% (inactive)
CCOc1ccc(N/C=C/C(=O)c2cc(OC)c(OC)c(OC)c2)cc1 | 78.7% (active)

SMILES | inhibition
Cc1ccc(NS(=O)(=O)c2ccc(C)c(NC(=O)COc3ccc4ccccc4c3)c2)c(C)c1 | 78.5% (active)
Cc1ccc(C(C)C)c(OCCSc2nc3ccccc3n2CC(=O)O)c1 | -2.24% (inactive)
COc1ccc(Nc2ncc(F)c(N3CCOCC3)n2)cc1 | 22.2% (inactive)
CN(C(=O)c1ccc(NC(=O)Cc2cccc(NC(=O)C3CCN(C(=O)c4ccccc4)CC3)c2)cc1)C1CC1 | 15% (inactive)
O=C(O)c1ccccc1C(=O)Nc1nc(-c2ccccc2)cs1 | -7.75% (inactive)
COC1=NC2=NCCN2C(OC)=N1 | -7.98% (inactive)
COc1ccc(CCNC(=O)c2ccc(NC(=O)CC3SC(N4CCCCC4)=NC3=O)cc2)cc1OC (configuration not stated) | 66.6% (inactive)
O=C(CSc1nc2ccccc2[nH]1)N/N=C/C=C\c1ccccc1[N+](=O)[O-] | 4.51% (inactive)
COCC(=O)N(C)[C@H]1C[C@H]2c3cc(Oc4ccccc4C)ccc3CCN2C(=O)[C@H]1[C@H](C)O | 5.04% (inactive)
O=[N+]([O-])c1ccc(NS(=O)(=O)c2ccccc2)c(Cl)c1 | -84.4% (inactive)
Cc1cccc(NC(=O)c2sc3nc4c(c(-c5ccco5)c3c2N)CCC4)c1 | 77.8% (active)
COc1ccc2sc(-c3ccc(N(C)C)cc3)c(-c3ccc4cc[nH]c4c3)c2c1 | 85% (active)
O=S(=O)(O)c1cc2onnc2c2ccccc12 | -15.5% (inactive)
Cc1cc(NC(=O)C(C)SCC(=O)Nc2cccc(S(=O)(=O)N3CCCCCC3)c2)no1 (configuration not stated) | 41.5% (inactive)
CCOc1cc(N2CCOCC2)c(OCC)cc1NC(=O)c1ccc(C)s1 | 37% (inactive)
O=C(CC(=O)c1cccnc1)c1ccccc1 | 1.21% (inactive)
C=CCNC(=O)c1cc(-c2ccccc2O)on1 | 44.1% (inactive)
NS(=O)(=O)c1ccc(CCNC(=O)c2ccc(Cl)c(S(=O)(=O)N3CCCCCC3)c2)cc1 | 32.8% (inactive)
Cc1cccc(C=CC(=O)c2ccc(Cl)cc2)c1 | 0.714% (inactive)
Cc1cc(C)c(C=NNc2nc3c([nH]2)c(=O)n(C)c(=O)n3C)c(C)c1 | -12.4% (inactive)
Cc1cc([N+](=O)[O-])ccc1NS(=O)(=O)c1ccccc1 | -11.2% (inactive)
COc1ccc(C(CNC(=O)c2cccc(S(=O)(=O)Nc3ccc(Br)cc3)c2)N(C)C)cc1 (configuration not stated) | -24.3% (inactive)
CN1CCOC1c1ccc(C2OCCN2C)cc1 (configuration not stated) | -6.99% (inactive)
